NRP1-CendR mod = modulators of CendR peptide binding to NRP-1, primary screen, biochemical, fluorescence polarization, uHTS | 0.85% of 360,000 active | FAM-RPARPAR peptide binding to NRP-1 | Neuropilin-1 (Homo sapiens), O14786 | AID 602438, 2012 | inhibition, % at 25 µM;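 active = inhibition or corrected inhibition above about 18%, plus a signal ratio from 0.5 to 1.5, limit read from the data, passing the limit was not always enough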
PfM18AAP inh = PfM18AAP inhibitors, malaria aminopeptidase, primary screen, biochemical, QFRET, recombinant enzyme; M18 aspartyl aminopeptidase (Plasmodium falciparum 3D7); 1.2% of 290,000 active; H-Glu-NHMec fluorogenic cleavage; inhibition, % at 7.35 µM;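 active = inhibition above the campaign mean inhibition over all tested compounds plus 3 SD, cut at about 28% in these data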;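 note: 0% = plate median of test compound wells and 100% = 2 mM ZnCl2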
APOBEC3A inh = APOBEC3A ssDNA deaminase inhibitors, primary screen, selectivity assay for APOBEC3G inhibitor project, biochemical, FAM/TAMRA oligo cleavage fluorescence; 0.41% of 330,000 active; inhibition, % at 20 µM; recombinant A3A, FAM/TAMRA ssDNA deamination fluorescence;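 active = at least 40% inhibition at 20 µM here, with at most 30% in a related deaminase screen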;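 note: plate controls were A3A with DMSO for no effect and wells lacking A3A enzyme for full effect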
Target sequence (P31941 whole entry, looked up): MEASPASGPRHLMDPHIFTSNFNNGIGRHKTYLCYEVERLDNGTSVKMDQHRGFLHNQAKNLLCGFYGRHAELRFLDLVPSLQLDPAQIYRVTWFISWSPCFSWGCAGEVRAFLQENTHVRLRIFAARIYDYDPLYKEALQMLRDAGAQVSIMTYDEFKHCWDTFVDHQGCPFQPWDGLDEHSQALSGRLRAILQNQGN
APOBEC3G inh = APOBEC3G DNA deaminase inhibitors, primary screen, biochemical, fluorescence, single-stranded DNA substrate, uHTS; recombinant A3G, ssDNA deamination FAM/TAMRA fluorescence; inhibition, % at 20 µM; 0.28% of 330,000 active;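 active = inhibition of at least 40% at 20 µM, with no more than 30% in the related APOBEC3A deaminase screen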;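 note: plate controls were DMSO wells with A3G for no effect and wells lacking A3G enzyme for full effect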
Target sequence (Q9HC16 whole entry, looked up): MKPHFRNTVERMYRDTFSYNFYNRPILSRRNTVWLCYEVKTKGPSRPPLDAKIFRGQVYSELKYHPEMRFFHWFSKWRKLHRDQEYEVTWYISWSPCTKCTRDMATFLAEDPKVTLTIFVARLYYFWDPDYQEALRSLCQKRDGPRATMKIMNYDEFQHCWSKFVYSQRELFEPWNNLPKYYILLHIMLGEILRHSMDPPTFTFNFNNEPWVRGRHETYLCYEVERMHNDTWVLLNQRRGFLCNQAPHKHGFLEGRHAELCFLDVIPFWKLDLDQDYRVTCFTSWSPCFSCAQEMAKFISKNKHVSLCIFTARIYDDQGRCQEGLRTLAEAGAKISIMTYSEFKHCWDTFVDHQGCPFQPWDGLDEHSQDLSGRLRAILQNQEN
ALR inh = inhibitors of human ALR sulfhydryl oxidase, primary screen, biochemical, H2O2 detection, HRP-luminol luminescence, single point. 3.8% of 290,000 active. purified ALR, DTT oxidation. AID 485317, 2010. inhibition, % (test concentration not listed);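 active = mean replicate inhibition above about 79%, with every replicate also reaching it, limit read from the data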
CR mimetic SO = reduction of superoxide in aged yeast, primary screen, HTS; S. cerevisiae aged cells, superoxide DHE fluorescence; stronger effect = lower value; superoxide response (% of plate mean), % at 10 µM; 0.18% of 330,000 active; AID 2690, 2010;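 active = superoxide response under a set limit, about three screen SD below normal, cut at about 65% in these data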;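 note: yeast aged for seven days with compound at 30 °C before DHE staining; 100% = average MFI of all compound-treated wells on the plate with controls excluded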
An asterisk follows results filed as active; ? = inconclusive; / = not tested or not shown. Hits are enriched below; roughly 5.2% of the tested compounds scored in any of these assays.

SMILES	NRP1-CendR mod	PfM18AAP inh	APOBEC3A inh	APOBEC3G inh	ALR inh	CR mimetic SO
O=C(NNC(=S)NC(=O)c1ccc(F)cc1)c1cccnc1	-0.8	13.6	-1.5	-0.1	98.1*	97.4
CC(=O)c1cccc(N2C(=O)CC(N3CCN(S(=O)(=O)c4ccccc4F)CC3)C2=O)c1 (stereo not drawn)	-17.1	/	2.7	-2.7	-2.8	83.8
COc1ccc(NC(=O)CS(=O)CC(=O)Nc2ccc(OC)c(OC)c2)cc1 (stereo not drawn)	-5.3	-3.9	-2.0	-7.6	86.8*	97.2
C[C@@H]1CN([C@@H](C)CO)C(=O)c2cc(NS(C)(=O)=O)ccc2O[C@H]1CN(C)Cc1ccc(Oc2ccccc2)cc1	8.7	/	1.9	12.8	-11.2	87.8
Cc1ccc(S(=O)(=O)N(C)c2ccc(OCC(=O)Nc3nc4c(ccc5ccccc54)s3)cc2)cc1	-12.2	-11.8	3.8	-0.9	83.8*	90.2
CCCCOc1cccc(-c2cc(C(=O)NNC(=S)NCC)c3ccccc3n2)c1	-2.6	0.4	1.9	-4.9	-2.5	124.5
COc1cc(C=NNC(=O)c2ccc(NS(=O)(=O)c3cccs3)cc2)cc(Br)c1O	-6.3	/	-4.3	-7.2	77.6*	80.7
COc1ccc(NC(=O)CSc2nnc(C)c3ccccc23)cc1	-50.7	2.5	6.3	2.6	99.4*	90.3
COc1cc(OC)cc(C(=O)N[C@H](C(=O)N2CCc3ccccc32)C(C)C)c1	-0.6	-0.4	2.2	2.6	-2.2	97.2
COc1ccc(C2C(=O)N(C3CCCCC3)CC(=O)N2CC2COc3ccccc3O2)cc1 (stereo not drawn)	4.4	-2.4	-0.6	-4.9	-3.3	102.7
Cn1ccnc1SCC(=O)Nc1cc(F)ccc1F	9.1	4.8	-5.0	-8.5	-8.6	100.2
Cc1cc(C)cc(-n2ncc3c2CCCC3NC(=O)c2cc(C)n(C)n2)c1 (stereo not drawn)	12.0	-3.2	4.3	0.5	83.6*	107.2
COc1ccc(/C=N/N2CCN(c3ccccc3OC)CC2)cc1OC	11.7	0.2	-0.3	1.5	32.1	97.7
COCCCNc1oc(-c2ccccc2Cl)nc1C#N	-1.9	1.4	-4.4	-6.0	6.1	93.9
COc1ccccc1-n1c(Cc2cccs2)n[nH]c1=S	-2.0	14.9	0.1	25.5	71.9	127.0
CC1=CC(=NOC(=O)/C=C/c2ccccc2)C=C(C)C1=O	0.1	5.7	-0.3	-2.4	58.6	96.6
CN1/C(=C\C=C(/C#N)C(=O)Nc2ccccc2F)C(C)(C)c2ccccc21	18.0	2.1	-7.4	-14.4	-16.1	109.9
Cn1ccnc1SCc1cn2cc(Br)ccc2n1	-5.3	-5.2	4.1	1.8	98.6*	99.5
NNC(=O)C1COc2cc3ccccc3cc2O1 (stereo not drawn)	-9.0	-3.3	60.5*	-0.1	11.5	101.0
COCCNC(=S)Nc1ccc2nc(N3CCCC3)cc(C)c2c1	-5.1	0.9	0.9	-2.9	72.5	117.0
C#CCOCCOCCOCCNc1nc(N2CCN(C(=O)Cn3cc(CCCN=C(N)N)nn3)CC2)nc(N2CCN(C(=O)Cn3cc(CCCN=C(N)N)nn3)CC2)n1	/	1.7	/	/	/	/
CN1C(=O)NC(c2ccccc2)C2=C1CN(c1cccc(C(F)(F)F)c1)C2=O (stereo not drawn)	8.4	-6.4	0.9	-1.4	-3.1	103.5
CCc1[nH]nc2c1C(C1C=CCCC1)C(C#N)=C(N)O2 (stereo not drawn)	-9.8	-4.0	-4.4	-6.6	6.5	97.8
Cc1[nH]c2ccc(C(=O)N3CCC(C(N)=O)CC3)cc2c1C	-7.5	/	-1.5	-2.0	?	116.3
Nc1ccc(-c2nc3c(ccc4ccccc43)[nH]2)cc1	-13.8	3.5	-2.5	-0.4	98.9*	100.4
SMILES	NRP1-CendR mod	PfM18AAP inh	APOBEC3A inh	APOBEC3G inh	ALR inh	CR mimetic SO
OC(c1ccccc1)(c1ccccc1)C1CCN(C(=S)Nc2ccc(F)cc2)CC1	9.5	/	2.5	-5.0	2.9	108.3
CC(=O)Nc1nc2cc3c(cc2s1)OCCO3	-14.0	4.9	-2.2	-5.4	-11.2	107.7
O=C1CCCN1CCC(=O)N1CCCC(Nc2ccc(F)cc2)C1 (stereo not drawn)	-3.9	1.5	-2.9	-6.1	46.3	110.4
C/C=C(\C)CN1CCCC(CO)(Cc2ccccc2)C1 (stereo not drawn)	4.6	-14.0	-3.1	-9.7	-4.1	118.0
CC(=O)Nc1cccc(NS(=O)(=O)Cc2ccc(Cl)cc2)c1	11.5	6.2	-4.9	-6.2	-4.7	101.0
NC(=O)CCN1CCN(C(=O)c2ccc3nc(Cc4cccc(Cl)c4)oc3c2)CC1	8.7	4.9	-0.6	-2.3	-5.4	92.1
COc1ccccc1NC(=O)c1ccc(NC(=O)CN2CCCCC2)cc1	18.6	/	-2.6	-5.9	-2.2	94.0
O=C(CSc1ncc(-c2ccc(F)cc2)[nH]1)Nc1cccc(O)c1	-15.4	0.3	-5.0	-7.7	99.2*	110.0
Cc1ccccc1-n1c(-c2ccco2)n[nH]c1=S	-2.8	30.0*	-7.1	37.2	50.5	89.0
CN(C)S(=O)(=O)c1cccc(NC(=S)N/N=C/C(c2ccccc2)c2ccccc2)c1	7.8	31.9*	-4.7	-9.4	12.9	101.3
S=C(c1ccc(N2CCOCC2)cc1)N1CCCCC1	-1.5	-3.2	-1.6	-4.0	86.7*	96.2
C=CCn1c(-c2cc(-c3ccccc3)sc2N)n[nH]c1=S	-8.1	28.3*	0.4	-0.2	92.9*	105.3
CC(C)C1C(C#N)=C(N)Oc2n[nH]c(-c3cccs3)c21 (stereo not drawn)	2.3	-6.8	-0.5	-3.0	82.2*	94.9
CC[C@H](C)NC(=O)CCCCCn1c(=S)[nH]c2c([nH]c3ccc(OC)cc32)c1=O	-10.0	-12.4	-0.9	-10.5	/	100.5
Cc1ccccc1NCC(=O)N/N=C\c1ccc2c(c1)OCO2	3.7	1.7	0.7	2.3	93.7*	88.4
O=C(O)C12C[C@H]3C[C@@H](C1)CC(n1ncc(N4CCN(c5ccccc5)CC4)c(Cl)c1=O)(C3)C2	-12.7	-5.4	3.9	2.4	98.2*	99.5
O=C(Nc1nnc(-c2ccccc2)s1)c1ccccc1O	1.1	1.4	1.6	-3.5	1.4	106.6
CCCCc1c(O)nc(SCC(=O)N2CCOCC2)n(-c2ccccc2C)c1=O	23.8	-2.4	3.0	-2.7	31.5	109.6
Cc1cc(C(=O)N/N=C/c2ccc3c(c2)OCO3)c(C)o1	10.4	-10.4	1.9	-1.3	94.6*	95.5
Cc1[nH]c2ccc(C(=O)N3CCCCC3)cc2c1C	-11.4	1.3	1.0	-0.1	95.6*	104.5
N#CC1=C2SCN(Cc3ccco3)CN2C(=O)CC1c1ccccc1F (stereo not drawn)	-12.1	16.9	-0.4	7.4	3.1	118.4
Cc1oc(-c2ccc(Cl)cc2)nc1CS(=O)CC(=O)NC1CC1 (stereo not drawn)	7.4	-3.9	-6.0	-5.0	98.7*	126.5
